From PubChem BioAssay
Most compounds without a hit are left out; they make up all but 2% or so of the library.
CHRM4 agonist = CHRM4 agonism in calcium assay; CHO-K1 hM4/Gqi5, Fluo-8 calcium fluorescence; vehicle 0%, full acetylcholine response 100%; 360,000 compounds, 0.14% hits; activation, % at 3 µM; P08173;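 active means activation above the run mean over all test wells plus 3 SD, cut at about 32% in these data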;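 further: peak over basal fluorescence ratio per well then scaled between controls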
Target sequence (P08173 whole entry, looked up): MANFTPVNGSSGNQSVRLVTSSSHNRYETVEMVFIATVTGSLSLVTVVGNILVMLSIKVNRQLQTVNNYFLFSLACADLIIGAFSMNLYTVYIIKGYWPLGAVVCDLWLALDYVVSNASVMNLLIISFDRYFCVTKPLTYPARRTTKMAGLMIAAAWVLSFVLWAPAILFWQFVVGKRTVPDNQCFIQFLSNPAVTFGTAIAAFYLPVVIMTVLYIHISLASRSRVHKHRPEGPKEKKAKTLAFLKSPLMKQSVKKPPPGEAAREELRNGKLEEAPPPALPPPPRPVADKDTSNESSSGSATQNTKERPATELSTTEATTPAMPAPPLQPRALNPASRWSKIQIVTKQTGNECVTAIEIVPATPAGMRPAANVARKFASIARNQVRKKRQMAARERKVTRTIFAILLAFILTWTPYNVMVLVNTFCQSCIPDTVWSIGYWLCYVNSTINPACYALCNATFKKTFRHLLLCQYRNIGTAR
CHO-K1 Ca antag = nonselective inhibitor or artifact in parental CHO-K1 cells | 360,000 compounds, 0.6% hits | inhibition, % at 3 µM | ATP-induced calcium, Fluo-8 fluorescence;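 active means inhibition above a per-plate cutoff, the plate's mean sample inhibition plus 3 SD, cut at about 24% in these data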
CHRM4 PAM = positive allosteric modulators of human muscarinic M4 receptor; P08173; activation, % at 3 µM; AID 624126; 360,000 compounds, 0.4% hits; CHO-K1 hM4/Gqi5, Fluo-8 calcium fluorescence, ACh EC20; 0% = ACh EC20, 100% = maximal ACh;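 active means activation above its plate's cutoff, the mean activation of sample wells plus 3 SD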
CHO-K1 Ca PAM = M1 PAM counterscreen hit in parental CHO-K1 cells. ATP EC20, Fluo-8 calcium fluorescence; 0% at ATP EC20, 100% at ATP max. activation, % at 3 µM. 360,000 compounds, 0.02% hits;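 active means activation above the run cutoff, the mean activation of all test compounds plus 3 SD, cut at about 40% in these data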;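 further: peak over basal fluorescence ratio in a 140 s read after ATP addition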
M1 ag parental = nonselective activator or artifact in parental CHO-K1 cells; Fluo-8 calcium fluorescence; scaled to maximal ATP response, vehicle zero; activation, % at 3 µM; 360,000 compounds, 0.48% hits; AID 602248; in the data active means activation above about 15%;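 further: untransfected CHO-K1 host cells lacking M1 receptor as counterscreen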
M4 antag = antagonists of human muscarinic M4 receptor (CHRM4); P08173; CHO-hM4 cells, ACh EC80, Fluo-8 calcium fluorescence; inhibition, % at 3 µM; 360,000 compounds, 0.73% hits; AID 624125;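 active means inhibition above its plate's cutoff, the mean inhibition of sample wells plus 3 SD, cut at about 27% in these data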
Each line names hits and unclear results; the compound was inactive in the other large screens.

O=C(Nc1cccnc1)c1ccc2nc(-c3ccccc3)c(-c3ccccc3)nc2c1	M1 ag parental 17
NC(=O)c1ccsc1NC(=O)CN1CCN(S(=O)(=O)c2ccccc2C(F)(F)F)CC1	M1 ag parental 16
CN1C(=O)c2cccc3c(Br)ccc(c23)C1=O	none
CCCCNc1c(-c2ccc(OC)c(SC(C)CC)c2)nc2ccc(Cl)cn12 (stereo not drawn)	none
CCOC(=O)Cc1c[nH]c2ccccc12	none
Cc1ccc(S(=O)(=O)c2cccc(S(=O)(=O)N3CCOCC3)c2)cc1S(=O)(=O)N1CCOCC1	none
O=C(Nc1cccnc1)c1ccc(Oc2ccccc2)cc1	none
C=CCn1cc(C(=O)NCc2cccnc2)c(=O)c2cc(S(=O)(=O)N(CC)CC)ccc21	none
COc1ccc(N(CC(=O)Nc2ccc(S(=O)(=O)N3CCCCC3)cc2)S(C)(=O)=O)cc1OC	none
O=C(CN(C1CCCCC1)S(=O)(=O)c1ccc(Cl)cc1)N1CCOCC1	CHO-K1 Ca antag 27
COc1ccc(NC(=O)c2nc(S(=O)(=O)Cc3cccc(C)c3)ncc2Cl)c(OC)c1	none
NS(=O)(=O)c1ccc(CNS(=O)(=O)c2ccc3c(c2)OCCO3)cc1	none
CC(C)(C)N(Cc1ccccc1)C(=O)c1ccc(Cl)cc1[N+](=O)[O-]	M4 antag 26.8
CC(=O)Nc1ccc(NC(=O)C2CCCN2S(=O)(=O)c2cccc3nsnc23)cc1 (stereo not drawn)	M1 ag parental 18.8
CC1=CC(C)(C)N(C(=O)CNC2CCCC2)c2cc(C)ccc21	M4 antag 48.9
O=c1[nH]nc(Br)c(=O)n1C(c1ccccc1)c1ccccc1	M1 ag parental 26.2
Cc1ccc(S(=O)(=O)ON=C2CCN(S(=O)(=O)c3ccccc3)CC2)cc1	none
c1ccc(C(CN2CCCCC2)Oc2ccccn2)cc1 (stereo not drawn)	M4 antag 35
CN(C)CC#CCC(O)(c1ccccc1)C1CCCCC1 (stereo not drawn)	M4 antag 92
O=C(NCCCN1CCCC1)c1ccc2c(c1)N(Cc1ccc(F)cc1)C(=O)c1ccccc1S2=O (stereo not drawn)	none
COc1ccc2c(c1OC)C(=O)OC2CC(=O)c1ccc(O)c(O)c1 (stereo not drawn)	none
COCCCNc1nc(N)c([N+](=O)[O-])c(NCc2ccccc2)n1	none
C=CCn1c(C(C)C)nc2ccccc21	M1 ag parental 17.6
CCOc1ccc(CCNC(=O)COC(=O)c2cc(OC)c(OC)cc2[N+](=O)[O-])cc1OCC	none
Cc1cc(C(=O)OCC(=O)N2CCc3ccccc32)c(C)o1	none
CC1(C)CC(=O)c2c(oc3ccc(NS(=O)(=O)c4ccc(C(=O)O)cc4)cc23)C1	CHO-K1 Ca antag 25
CCN(CC)CCCN(C(=O)c1cccc(C)c1)c1nc(-c2ccc(OC)cc2)cs1	CHRM4 PAM 65.0, M4 antag 35.3
C/C(=N\Nc1cc(C(F)(F)F)ccc1Cl)c1ccccc1O	none
O=C(c1[nH]c(C(F)(F)F)nc1-c1ccccc1)N1CCCCC1	CHO-K1 Ca antag 26
Cc1c(Cl)cccc1NC(=O)Nn1cnnc1	none
Cc1cc(C(=O)COC(=O)c2ccc(O)cc2O)c(C)n1-c1ccc(OC(F)F)cc1	CHO-K1 Ca antag 28.8
Nc1nc(N)c(N=O)c(Nc2ccc(Cl)c(Cl)c2)n1	CHO-K1 Ca PAM 52.9
O=C(Cc1ccccc1)NCC1CCCO1 (stereo not drawn)	none
COc1ccccc1OCCSc1nc(N)cc(N)n1	none
COc1ccc(CNc2ncnc3sccc23)cc1OC	M1 ag parental 16
O=C(CNC(=O)C1CCCCC1)OCC(=O)c1ccc(F)cc1	none
COc1ccccc1/C=C/C=c1\sc2nc(=O)c(Cc3ccccc3)nn2c1=O	none
CSc1nc(SCCN(C)C)c2c3c(sc2n1)COC(C)(C)C3	CHRM4 agonist 52
COc1ccc([C@H]2C[C@@H](O)[C@H](n3cc(COC(=O)c4ccccc4)nn3)CN2Cc2cccs2)cc1	none
NS(=O)(=O)c1ccc(NC(=O)CCC(=O)c2ccc(Cl)s2)cc1	CHRM4 PAM 24.0
COc1ccc(C(=O)/C(=C\c2ccco2)N2C=CC=CC2=C(C#N)C#N)cc1	none
c1ccc(-c2nc[nH]c2-c2ccccc2)cc1	none
Cn1c(-c2ccc(F)c(F)c2)cc2onc(-c3ccccc3)c2c1=O	none
CCC(=O)NC(C)c1cc(Cl)c2cccnc2c1O (stereo not drawn)	none
NC12NC(=O)C3(O)C4C5CC(C6C5C3C61)C42 (stereo not drawn)	none
Cc1ccc(NS(=O)(=O)c2csc(C(N)=O)c2)cc1C	none
CC(=O)Nc1ccc(Sc2ncccc2C(=O)Nc2ccc(OC(F)(F)F)cc2)cn1	CHRM4 agonist 142, CHO-K1 Ca antag 59, M1 ag parental 53, M4 antag 73
CCCC(=O)Nc1cc(-c2nn(C)c(=O)c3ccccc23)ccc1OC	CHO-K1 Ca antag 24
CC[C@@H](C)[C@@H]1CN([C@@H](C)CN2CCC[C@H]2CN2C(N)=NC[C@@H]2Cc2ccccc2)C(=N)N1CCCC1CCCC1	M4 antag 65
CCCn1nnc(NC(=O)c2ccc([N+](=O)[O-])cc2Cl)n1	M1 ag parental 15
COc1ccc([C@H]2C[C@H](O)[C@@H](n3cc(COC(=O)c4ccccc4)nn3)CN2Cc2cccs2)cc1	CHO-K1 Ca antag 30.9
CSc1nc(-c2ccc(Cl)cc2)nn1C(=O)c1ccccc1	none
COc1ccc(N)c2c1C(=O)c1ccccc1C2=O	none
Cc1ccccc1CSc1nn2c(=O)c(C)nnc2s1	CHO-K1 Ca antag 23.8
CCOc1cc2c3c(c1)C1(C(=O)N3C(C)(C)C=C2C)C(C#N)=C(N)Oc2cc(O)ccc21 (stereo not drawn)	CHO-K1 Ca antag 29
O=C(CN1CCCC1)N1c2ccccc2C=Cc2ccccc21	M4 antag 51
COc1ccc(C(=O)OCc2nnc(-c3ccccc3)o2)cc1S(=O)(=O)N1CCOCC1	none
O=C(Nc1cccnc1)Nc1ccccc1Cl	none
